Laboratory results from PubChem BioAssay AID1159580 (chemical genetic matrix, 2015).
Screen size: about 5,500 compounds; about 2,000 (36%) were called active. Not shown: some 18% with an inconclusive outcome. Cut-off read from the data, not from the text of the source: active = normalized growth mostly below about 0.91 (no sharp cut-off); inconclusive = no clear call, values can overlap the other calls; inactive = mostly above about 0.92. Some of the results follow.

Assay: chemical genetic growth profiling, strain panel (AID 1159580);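 note: tested at 20 µM; growth read once vehicle control cultures reached saturation at 30 °C; 1 = growth at the plate median or of vehicle wells; lower values mean less growth of the strain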
Details: growth OD
[1] = S. cerevisiae deletion strains, locus YHR030C, strain SLT2, stronger effect = lower value
[2] = S. cerevisiae deletion strains, locus YJL187C, strain SWE1, stronger effect = lower value
[3] = S. cerevisiae deletion strains, locus YJR075W, strain HOC1, stronger effect = lower value
[4] = S. cerevisiae deletion strains, locus YMR307W, strain GAS1, stronger effect = lower value
[5] = S. cerevisiae deletion strains, locus YNL322C, strain KRE1, stronger effect = lower value
[6] = S. cerevisiae deletion strains, locus YPL055C, strain LGE1, stronger effect = lower value
[7] = S. cerevisiae deletion strains, locus YPL241C, strain CIN2, stronger effect = lower value
[8] = S. cerevisiae deletion strains, locus YAL013W, strain DEP1, stronger effect = lower value
[9] = S. cerevisiae deletion strains, locus YBR229C, strain ROT2, stronger effect = lower value
[10] = S. cerevisiae deletion strains, locus YDL101C, strain DUN1, stronger effect = lower value
[11] = S. cerevisiae deletion strains, locus YDL134C, strain PPH21, stronger effect = lower value
[12] = S. cerevisiae deletion strains, locus YDR150W, strain NUM1, stronger effect = lower value
[13] = S. cerevisiae deletion strains, locus YEL061C, strain CIN8, stronger effect = lower value
[14] = S. cerevisiae deletion strains, locus YGR078C, strain PAC10, stronger effect = lower value
[15] = S. cerevisiae deletion strains, locus YHR087W, strain rtc3, stronger effect = lower value
[16] = S. cerevisiae deletion strains, locus YJR043C, strain POL32, stronger effect = lower value
[17] = S. cerevisiae deletion strains, locus YKL190W, strain CNB1, stronger effect = lower value
[18] = S. cerevisiae deletion strains, locus YLR039C, strain RIC1, stronger effect = lower value
[19] = S. cerevisiae deletion strains, locus YLR058C, strain SHM2 (second series), stronger effect = lower value
[20] = S. cerevisiae deletion strains, locus YLR085C, strain ARP6, stronger effect = lower value
[21] = S. cerevisiae deletion strains, locus YLR262C, strain YPT6, stronger effect = lower value
[22] = S. cerevisiae deletion strains, locus YML094W, strain GIM5, stronger effect = lower value
[23] = S. cerevisiae deletion strains, locus YMR219W, strain ESC1, stronger effect = lower value
[24] = S. cerevisiae deletion strains, locus YMR263W, strain SAP30, stronger effect = lower value
[25] = S. cerevisiae deletion strains, locus YNL153C, strain GIM3, stronger effect = lower value
[26] = S. cerevisiae deletion strains, locus YNL298W, strain CLA4 (second series), stronger effect = lower value
[27] = S. cerevisiae deletion strains, locus YNR030W, strain Alg12, stronger effect = lower value
[28] = S. cerevisiae deletion strains, locus YPR135W, strain CTF4, stronger effect = lower value
[29] = S. cerevisiae deletion strains, locus YCL061C, strain MRC1, stronger effect = lower value
[30] = S. cerevisiae deletion strains, locus YGR229C, strain SMI1, stronger effect = lower value

Measured: normalized growth

NC(=O)CS(=O)C(c1ccccc1)c1ccccc1 (stereo not given)
inactive: S. cerevisiae deletion strains, locus YAL021C, strain ccr4, stronger effect = lower value 1.01 | S. cerevisiae deletion strains, locus YAL026C, strain drs2, stronger effect = lower value 1.04 | S. cerevisiae deletion strains, locus YAL030W, strain snc1, stronger effect = lower value 1.02 | S. cerevisiae deletion strains, locus YBL061C, strain skt5, stronger effect = lower value 1.02 | S. cerevisiae deletion strains, locus YBR009C, strain hhf1, stronger effect = lower value 0.976 | S. cerevisiae deletion strains, locus YBR023C, strain chs3, stronger effect = lower value 1.03 | S. cerevisiae deletion strains, locus YBR171W, strain sec66, stronger effect = lower value 1.02 | S. cerevisiae deletion strains, locus YBR231C, strain swc5, stronger effect = lower value 1 | S. cerevisiae deletion strains, locus YBR279W, strain paf1, stronger effect = lower value 1.02 | S. cerevisiae deletion strains, locus YCL011C, strain gbp2, stronger effect = lower value 1.02 | S. cerevisiae deletion strains, locus YCL016C, strain dcc1, stronger effect = lower value 1.04 | S. cerevisiae deletion strains, locus YCL069W, strain vba3, stronger effect = lower value 0.998 | S. cerevisiae deletion strains, locus YCR088W, strain abp1, stronger effect = lower value 1.01 | S. cerevisiae deletion strains, locus YDL005C, strain med2, stronger effect = lower value 1.03 | S. cerevisiae deletion strains, locus YDL040C, strain nat1, stronger effect = lower value 0.998 | S. cerevisiae deletion strains, locus YDR001C, strain nth1, stronger effect = lower value 1 | S. cerevisiae deletion strains, locus YDR069C, strain doa4, stronger effect = lower value 1.02 | S. cerevisiae deletion strains, locus YDR137W, strain rgp1, stronger effect = lower value 1.05 | S. cerevisiae deletion strains, locus YDR159W, strain sac3, stronger effect = lower value 0.939 | S. cerevisiae deletion strains, locus YDR195W, strain ref2 0.981 | S. cerevisiae deletion strains, locus YDR297W, strain sur2, stronger effect = lower value 0.994 | S. cerevisiae deletion strains, locus YDR334W, strain swr1, stronger effect = lower value 1 | S. cerevisiae deletion strains, locus YDR335W, strain msn5, stronger effect = lower value 1.02 | S. cerevisiae deletion strains, locus YDR392W, strain spt3, stronger effect = lower value 0.968 | S. cerevisiae deletion strains, locus YEL003W, strain gim4, stronger effect = lower value 0.99 | S. cerevisiae deletion strains, locus YEL037C, strain rad23, stronger effect = lower value 1.01 | S. cerevisiae deletion strains, locus YEL061C, strain CIN8 (second series), stronger effect = lower value 1.01 | S. cerevisiae deletion strains, locus YER015W, strain faa2, stronger effect = lower value 1.01 | S. cerevisiae deletion strains, locus YER016W, strain bim1, stronger effect = lower value 1.02 | S. cerevisiae deletion strains, locus YER111C, strain swi4, stronger effect = lower value 1.01 | S. cerevisiae deletion strains, locus YER155C, strain BEM2 (second series), stronger effect = lower value 1.02 | S. cerevisiae deletion strains, locus YFR010W, strain ubp6, stronger effect = lower value 0.987 | S. cerevisiae deletion strains, locus YGL167C, strain pmr1, stronger effect = lower value 1 | S. cerevisiae deletion strains, locus YGL173C, strain kem1, stronger effect = lower value 1 | S. cerevisiae deletion strains, locus YGL227W, strain vid30, stronger effect = lower value 1.01 | S. cerevisiae deletion strains, locus YGL240W, strain doc1, stronger effect = lower value 1.01 | S. cerevisiae deletion strains, locus YGL253W, strain hxk2, stronger effect = lower value 1.03 | S. cerevisiae deletion strains, locus YHR013C, strain ard1, stronger effect = lower value 1.05 | S. cerevisiae deletion strains, locus YHR027C, strain rpn1, stronger effect = lower value 1.01 | [1] 1.04 | S. cerevisiae deletion strains, locus YHR079C, strain IRE1, stronger effect = lower value 1.04 | S. cerevisiae deletion strains, locus YHR142W, strain chs7, stronger effect = lower value 1.01 | S. cerevisiae deletion strains, locus YJL092W, strain hpr5, stronger effect = lower value 1 | S. cerevisiae deletion strains, locus YJL095W, strain BCK1 (second series), stronger effect = lower value 1.02 | S. cerevisiae deletion strains, locus YJL095W, strain BCK1, stronger effect = lower value 0.996 | S. cerevisiae deletion strains, locus YJL115W, strain asf1, stronger effect = lower value 1.01 | S. cerevisiae deletion strains, locus YJL129C, strain trk1, stronger effect = lower value 1.04 | S. cerevisiae deletion strains, locus YJL154C, strain vps35, stronger effect = lower value 1.01 | S. cerevisiae deletion strains, locus YJL164C, strain tpk1, stronger effect = lower value 0.988 | S. cerevisiae deletion strains, locus YJL166W, strain qcr8, stronger effect = lower value 0.982 | [2] 1.01 | S. cerevisiae deletion strains, locus YJR066W, strain TOR1, stronger effect = lower value 0.977 | S. cerevisiae deletion strains, locus YKL160W, strain elf1, stronger effect = lower value 1.05 | S. cerevisiae deletion strains, locus YKR026C, strain gcn3, stronger effect = lower value 1.01 | S. cerevisiae deletion strains, locus YKR091W, strain srl3, stronger effect = lower value 1.01 | S. cerevisiae deletion strains, locus YLL001W, strain dnm1, stronger effect = lower value 0.972 | S. cerevisiae deletion strains, locus YLL026W, stronger effect = lower value 1 | S. cerevisiae deletion strains, locus YLL041C, strain sdh2, stronger effect = lower value 1 | S. cerevisiae deletion strains, locus YLR027C, strain aat2, stronger effect = lower value 0.985 | S. cerevisiae deletion strains, locus YLR113W, strain HOG1, stronger effect = lower value 0.961 | S. cerevisiae deletion strains, locus YLR221C, strain rsa3, stronger effect = lower value 0.977 | S. cerevisiae deletion strains, locus YLR258W, strain gsy2, stronger effect = lower value 1.03 | S. cerevisiae deletion strains, locus YLR262C, strain YPT6 (second series), stronger effect = lower value 1.01 | S. cerevisiae deletion strains, locus YLR320W, strain mms22, stronger effect = lower value 0.958 | S. cerevisiae deletion strains, locus YLR342W, strain FKS1, stronger effect = lower value 1.02 | S. cerevisiae deletion strains, locus YLR357W, strain rsc2, stronger effect = lower value 0.997 | S. cerevisiae deletion strains, locus YLR370C, strain arc18, stronger effect = lower value 1.02 | S. cerevisiae deletion strains, locus YLR384C, strain iki3, stronger effect = lower value 1.02 | S. cerevisiae deletion strains, locus YML120C, strain ndi1, stronger effect = lower value 0.981 | S. cerevisiae deletion strains, locus YMR058W, strain fet3, stronger effect = lower value 1.02 | S. cerevisiae deletion strains, locus YMR125W, strain sto1, stronger effect = lower value 1.04 | S. cerevisiae deletion strains, locus YMR129W, stronger effect = lower value 1.01 | S. cerevisiae deletion strains, locus YMR205C, strain PFK2, stronger effect = lower value 1.01 | S. cerevisiae deletion strains, locus YMR231W, strain pep5, stronger effect = lower value 0.999 | S. cerevisiae deletion strains, locus YNL071W, strain lat1, stronger effect = lower value 1.02 | S. cerevisiae deletion strains, locus YNL183C, strain NPR1, stronger effect = lower value 0.958 | S. cerevisiae deletion strains, locus YNL209W, strain ssb2, stronger effect = lower value 1.01 | S. cerevisiae deletion strains, locus YNL248C, strain rpa49, stronger effect = lower value 1.04 | S. cerevisiae deletion strains, locus YNL322C, strain KRE1 (second series), stronger effect = lower value 1.02 | S. cerevisiae deletion strains, locus YNR049C, strain mso1, stronger effect = lower value 1.03 | S. cerevisiae deletion strains, locus YOR001W, strain rrp6, stronger effect = lower value 0.928 | S. cerevisiae deletion strains, locus YOR070C, strain gyp1, stronger effect = lower value 1.01 | S. cerevisiae deletion strains, locus YOR080W, strain dia2, stronger effect = lower value 1.01 | S. cerevisiae deletion strains, locus YOR083W, strain WHI5, stronger effect = lower value 0.976 | S. cerevisiae deletion strains, locus YOR106W, strain vam3, stronger effect = lower value 1.02 | S. cerevisiae deletion strains, locus YOR231W, strain MKK1, stronger effect = lower value 1.02 | S. cerevisiae deletion strains, locus YOR265W, strain rbl2, stronger effect = lower value 1.01 | S. cerevisiae deletion strains, locus YOR270C, strain vph1, stronger effect = lower value 1.05 | S. cerevisiae deletion strains, locus YOR290C, strain snf2, stronger effect = lower value 1.06 | S. cerevisiae deletion strains, locus YPL051W, strain arl3, stronger effect = lower value 1.06 | S. cerevisiae deletion strains, locus YPL078C, strain atp4, stronger effect = lower value 1.05 | S. cerevisiae deletion strains, locus YPL106C, strain sse1, stronger effect = lower value 1.04 | S. cerevisiae deletion strains, locus YPL240C, strain hsp82, stronger effect = lower value 1 | S. cerevisiae deletion strains, locus YPL256C, strain CLN2, stronger effect = lower value 1.06

Nc1ccc(CCNc2ncnc3c2ncn3C2OC(CO)C(O)C2O)cc1 (stereo not given)
inactive: S. cerevisiae deletion strains, locus YAL040C, strain CLN3, stronger effect = lower value 1.03 | S. cerevisiae deletion strains, locus YCL061C, strain MRC1 (second series), stronger effect = lower value 0.997 | S. cerevisiae deletion strains, locus YDR363W, strain ESC2, stronger effect = lower value 0.988 | S. cerevisiae deletion strains, locus YER002W, strain NOP16, stronger effect = lower value 0.991 | [3] 1 | [4] 1.02 | S. cerevisiae deletion strains, locus YNL175C, strain NOP13, stronger effect = lower value 0.985 | S. cerevisiae deletion strains, locus YNL197C, strain WHI3, stronger effect = lower value 1.01 | S. cerevisiae deletion strains, locus YNL224C, strain SQS1, stronger effect = lower value 0.977 | [5] 0.995 | S. cerevisiae deletion strains, locus YOR083W, strain WHI5 (second series), stronger effect = lower value 0.995 | [6] 0.986 | [7] 0.999

OCc1nccn1Cc1ccc(Cl)cc1
active: [1] 0.288 | [4] 1.51 [resistant]
inactive: [8] 1.02 | [9] 1 | [10] 1.03 | [11] 1.02 | [12] 1.05 | [13] 1 | [14] 1 | [15] 0.983 | [16] 1.03 | [3] 0.944 | [17] 0.999 | [18] 0.889 | [19] 0.998 | [20] 1.02 | [21] 0.849 | [22] 0.983 | [23] 1.01 | [24] 1.04 | [25] 1.02 | [26] 0.923 | [5] 1 | [27] 0.947 | [6] 1.08 | [7] 1.02 | [28] 1.03

COC(=O)c1cscc1Sc1ccc(Cl)cc1
active: [11] 0.82 | [1] 0.319 | [18] 0.747 | [20] 0.664 | [21] 0.771 | [5] 0.939 | [27] 0.848 | [7] 0.845 | [28] 0.565
inactive: [8] 0.948 | [9] 0.953 | [29] 0.978 | [10] 0.961 | [12] 0.983 | [13] 0.931 | [14] 0.956 | [15] 0.944 | [2] 0.995 | [16] 0.987 | [3] 0.943 | [19] 0.955 | [22] 0.914 | [23] 0.96 | [24] 0.989 | [25] 0.968 | [26] 0.916 | [6] 0.998 | S. cerevisiae strains, strain wild type, stronger effect = lower value 0.949

COc1cscc1C(N)=O
inactive: [8] 1.01 | [9] 0.984 | [29] 1.02 | [10] 1 | [12] 1.06 | [13] 0.959 | [14] 1.01 | [30] 0.99 | [1] 1.06 | [15] 1.03 | [16] 1.04 | [3] 1.04 | [18] 1.01 | [19] 0.997 | [20] 0.965 | [21] 0.998 | [22] 0.979 | [23] 0.987 | [24] 1.06 | [4] 0.966 | [25] 1.01 | [26] 0.969 | [5] 0.996 | [27] 1.01 | [6] 1.12 | [7] 0.957 | [28] 1.14

COC(=O)c1ccsc1N
inactive: [8] 0.988 | [9] 1 | [10] 1.01 | [12] 1.07 | [13] 0.985 | [14] 1 | [30] 0.981 | [1] 1.09 | [15] 0.995 | [16] 1.02 | [3] 1.01 | [17] 0.99 | [18] 1 | [19] 0.983 | [20] 0.94 | [21] 1.14 | [22] 0.97 | [23] 0.993 | [24] 1.02 | [25] 1 | [26] 0.963 | [5] 0.992 | [27] 0.976 | [6] 0.986 | [7] 0.958 | [28] 1.11
